In the supplement of paper PMC8728848:
The entries come from a sample that favours the strongest signals as a whole.

Experiments:
Assay in all cases: glycan array binding signal (z-score within array); higher = stronger binding
Details in all cases: glycan notation: IUPAC condensed, linker removed
[1] = target: Fuc(a1-2)Gal(b1-3)GalNAc(b1-4)[Neu5Ac(a2-3)]Gal(b1-4)Glc
Method in brief: (§1)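 Glycan array data came from 3228 arrays in the Consortium for Functional Glycomics database, and only arrays with an available protein sequence were kept. Glycan names were put into IUPAC-condensed notation, and columns mapping to the same glycan were averaged. The binding signal is a within-array Z-score, averaged across arrays of one protein sequence run at different concentrations or buffers and across linkers. A negative Z-score can be read as non-binding.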

Fuc(a1-2)Gal(b1-3)GlcNAc = target: Fuc(a1-2)Gal(b1-3)GlcNAc
Method in brief: as §1

Fuc(a1-2)Gal(b1-4)GlcNAc = target: Fuc(a1-2)Gal(b1-4)GlcNAc
Method in brief: as §1

[2] = target: Fuc(a1-2)Gal(b1-4)[Fuc(a1-3)]GlcNAc(b1-3)Gal(b1-4)[Fuc(a1-3)]GlcNAc
Method in brief: as §1

[3] = target: Fuc(a1-3)[Gal(b1-4)]GlcNAc(b1-2)Man(a1-3)[Fuc(a1-3)[Gal(b1-4)]GlcNAc(b1-2)Man(a1-6)]Man(b1-4)GlcNAc(b1-4)GlcNAc
Method in brief: as §1

[4] = target: Gal(a1-4)Gal(b1-4)GlcNAc(b1-3)Gal(b1-4)Glc
Method in brief: as §1

[5] = target: Gal(b1-4)GlcNAc(b1-3)[Gal(b1-4)GlcNAc(b1-6)]Gal(b1-4)GlcNAc
Method in brief: as §1

[6] = target: Gal(b1-4)GlcNAc(b1-6)GalNAc
Method in brief: as §1

Gal3S(b1-4)GlcNAc6S = target: Gal3S(b1-4)GlcNAc6S
Method in brief: as §1

[7] = target: GalNAc(b1-3)Gal(a1-4)Gal(b1-4)GlcNAc
Method in brief: as §1

[8] = target: GlcNAc(a1-3)Gal(b1-4)GlcNAc
Method in brief: as §1

[9] = target: GlcNAc(a1-6)Gal(b1-4)GlcNAc
Method in brief: as §1

Kdn(a2-6)Gal(b1-4)GlcNAc = target: Kdn(a2-6)Gal(b1-4)GlcNAc
Method in brief: as §1

[10] = target: Man(a1-2)Man(a1-3)[Man(a1-2)Man(a1-6)]Man(a1-6)[Man(a1-2)Man(a1-2)Man(a1-3)]Man(b1-4)GlcNAc(b1-4)GlcNAc
Method in brief: as §1

[11] = target: Man(a1-2)Man(a1-6)[Man(a1-3)]Man(a1-6)[Man(a1-2)Man(a1-2)Man(a1-3)]Man
Method in brief: as §1

[12] = target: Man(a1-2)Man(a1-6)[Man(a1-3)]Man(a1-6)[Man(a1-2)Man(a1-2)Man(a1-3)]Man(b1-4)GlcNAc(b1-4)GlcNAc
Method in brief: as §1

Man(a1-3)[Man(a1-6)]Man = target: Man(a1-3)[Man(a1-6)]Man
Method in brief: as §1

[13] = target: Man(a1-3)[Man(a1-6)]Man(a1-6)[Man(a1-2)Man(a1-3)]Man(b1-4)GlcNAc(b1-4)GlcNAc
Method in brief: as §1

[14] = target: Neu5Ac(a2-3)Gal(b1-3)[Neu5Ac(a2-3)Gal(b1-4)]GlcNAc
Method in brief: as §1

[15] = target: Neu5Ac(a2-3)Gal(b1-4)GlcNAc(b1-2)Man(a1-3)[GlcNAc(b1-2)Man(b1-4)GlcNAc(b1-2)Man(a1-6)]Man(b1-4)GlcNAc(b1-4)GlcNAc
Method in brief: as §1

[16] = target: Neu5Ac(a2-3)Gal(b1-4)GlcNAc(b1-3)GalNAc
Method in brief: as §1

[17] = target: Neu5Ac(a2-3)Gal(b1-4)[Fuc(a1-3)]GlcNAc(b1-3)Gal
Method in brief: as §1

[18] = target: Neu5Ac(a2-3)Gal(b1-4)[Fuc(a1-3)]GlcNAc(b1-6)[Neu5Ac(a2-3)Gal(b1-3)]GalNAc
Method in brief: as §1

[19] = target: Neu5Ac(a2-6)Gal(b1-4)GlcNAc(b1-3)Gal(b1-3)GlcNAc
Method in brief: as §1

[20] = target: Neu5Ac(a2-6)Gal(b1-4)GlcNAc(b1-3)Gal(b1-4)[Fuc(a1-3)]GlcNAc(b1-3)Gal(b1-4)[Fuc(a1-3)]GlcNAc
Method in brief: as §1

Neu5Ac(a2-8)Neu5Ac = target: Neu5Ac(a2-8)Neu5Ac
Method in brief: as §1

[21] = target: Neu5Ac(a2-8)Neu5Ac(a2-8)Neu5Ac
Method in brief: as §1

[22] = target: Neu5Ac(b2-6)Gal(b1-4)GlcNAc
Method in brief: as §1

B1: Ficolin B (Rattus norvegicus), P57756 (protein)
chain: MVLGSAALFVLSLCVTELTLHAADTCPEVKVLDLEGSNKLTILQGCPGLPGALGPKGEAGAKGDRGESGLPGHPGKAGPTGPKGDRGEKGVRGEKGDTGPSQSCATGPRTCKELLTRGYFLTGWYTIYLPDCRPLTVLCDMDTDGGGWTVFQRRIDGTVDFFRDWTSYKQGFGSQLGEFWLGNDNIHALTTQGTNELRVDLADFDGNHDFAKYSSFQIQGEAEKYKLILGNFLGGGAGDSLTSQNNMLFSTKDQDNDQGSSNCAVRYHGAWWYSDCHTSNLNGLYLRGLHKSYANGVNWKSWKGYNYSYKVSEMKVRLI
- glycan array binding signal (z-score) [1]: -0.165
- glycan array binding signal (z-score) (Fuc(a1-2)Gal(b1-3)GlcNAc): -0.197
- glycan array binding signal (z-score) (Fuc(a1-2)Gal(b1-4)GlcNAc): -0.192
- glycan array binding signal (z-score) [2]: -0.205
- glycan array binding signal (z-score) [3]: -0.214
- glycan array binding signal (z-score) [4]: -0.169
- glycan array binding signal (z-score) [5]: 1.56
- glycan array binding signal (z-score) [6]: -0.085
- glycan array binding signal (z-score) (Gal3S(b1-4)GlcNAc6S): -0.2
- glycan array binding signal (z-score) [7]: -0.2
- glycan array binding signal (z-score) [8]: -0.127
- glycan array binding signal (z-score) [9]: 0.051
- glycan array binding signal (z-score) (Kdn(a2-6)Gal(b1-4)GlcNAc): -0.209
- glycan array binding signal (z-score) [10]: -0.224
- glycan array binding signal (z-score) [11]: -0.212
- glycan array binding signal (z-score) [12]: -0.18
- glycan array binding signal (z-score) (Man(a1-3)[Man(a1-6)]Man): -0.166
- glycan array binding signal (z-score) [13]: -0.182
- glycan array binding signal (z-score) [14]: 3.17
- glycan array binding signal (z-score) [15]: 5.65
- glycan array binding signal (z-score) [16]: -0.192
- glycan array binding signal (z-score) [17]: 0.01
- glycan array binding signal (z-score) [18]: 0.019
- glycan array binding signal (z-score) [19]: 0.054
- glycan array binding signal (z-score) [20]: -0.204
- glycan array binding signal (z-score) (Neu5Ac(a2-8)Neu5Ac): 3.73
- glycan array binding signal (z-score) [21]: 2.69
- glycan array binding signal (z-score) [22]: 8.52
